# DNA FID counter: displaces DNA intercalator in HCV helicase counter-screen; DNA fluorescent intercalator displacement, fluorescence; inhibition, % at 7.9 µM; 0.17% of 290,000 active; in the data active means inhibition above about 37%;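 further: 0% = vehicle and 100% = reference compound; higher means more ethidium bromide displaced from hairpin DNA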
# RAD52 anneal inh: blocks human RAD52 DNA annealing; P43351; recombinant RAD52 DNA annealing, FRET fluorescence; inhibition, % at 18.7 µM; 0.46% of 360,000 active; AID 651710;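 active means every replicate showing at least 50% inhibition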
# Target sequence (P43351 whole entry, looked up): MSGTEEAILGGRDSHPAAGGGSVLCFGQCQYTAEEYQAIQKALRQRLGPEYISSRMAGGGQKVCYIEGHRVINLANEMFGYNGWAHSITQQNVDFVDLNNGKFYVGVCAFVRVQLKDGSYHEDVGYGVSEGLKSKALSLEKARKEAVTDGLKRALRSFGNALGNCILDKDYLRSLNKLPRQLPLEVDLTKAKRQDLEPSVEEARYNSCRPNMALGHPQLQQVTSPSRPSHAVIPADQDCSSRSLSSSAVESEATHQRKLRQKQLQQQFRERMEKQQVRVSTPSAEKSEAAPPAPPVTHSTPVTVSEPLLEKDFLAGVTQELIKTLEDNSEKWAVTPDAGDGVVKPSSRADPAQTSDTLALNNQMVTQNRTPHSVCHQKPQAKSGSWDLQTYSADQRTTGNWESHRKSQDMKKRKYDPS
# RAD54 inh: blocks human RAD54 Holliday junction branch migration | FAM/BHQ fluorescence | inhibition, % at 10.4 µM | 0.14% of 360,000 active;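 active means mean normalized replicate activity at least 40 and at least half of replicates scoring 40 or more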;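 further: 0% = median of neutral control wells and 100% = median of positive control wells; inhibitors cause a drop in the FAM fluorescence signal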
# miR-122 sensor: miR-122 inhibition in Huh7 cells; Huh7 miR-122 Renilla luciferase sensor, 48 h; neutral wells = 0, positive control = 100; activation (reporter increase), % at 12.5 µM; 0.3% of 340,000 active;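 active means mean replicate activation score at least 90 and every replicate individually at or above 90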;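 further: higher luciferase means less miR-122 activity so hits act as miR-122 inhibitors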
# Glyco luc inh: blocks N-linked glycosylation in D54 reporter cells; D54 ERlucT glycosylation luciferase reporter, 24 h; percent of 100 nM tunicamycin response; reporter increase, % at 12.5 µM; AID 588692; 0.23% of 360,000 active;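 active means mean luciferase reporter signal, scaled so untreated is 0 and the glycosylation-blocking control 100, at or above a set limit in every replicate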;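 further: luciferase carries N-glycosylation sites so blocking glycosylation raises the light; 0% = median of neutral control wells and 100% = median of 100 nM tunicamycin wells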
# CendR NRP1 mod: alters CendR peptide binding to human NRP-1; FAM-RPARPAR peptide binding to NRP-1, fluorescence polarization; inhibition, % at 25 µM; 0.85% of 360,000 active; AID 602438;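 active means inhibition or corrected inhibition above about 18%, plus a signal ratio from 0.5 to 1.5, limit read from the data, passing the limit was not always enough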
# * marks the source's active call; other numbers are inactive results; / = not tested or not shown; ! = not confirmed by another sample; [ ] = another dose, or the depositor's remark. Sampled rows, rich in hits. Any-hit rate of the full collection: about 1.5%.
SMILES,DNA FID counter,RAD52 anneal inh,RAD54 inh,miR-122 sensor,Glyco luc inh,CendR NRP1 mod
C[C@H](O)C#Cc1ccc2c(c1)O[C@@H](CN(C)C(=O)C1CCC1)[C@@H](C)CN([C@@H](C)CO)S2(=O)=O,/,3.8,-6.8,-1.8[16.7 µM],/,/
CCN1C(=O)C(=Cc2cccc(OC)c2Oc2ccc([N+](=O)[O-])cc2[N+](=O)[O-])SC1=S,3.0,-18.1,-7.4,-1.2,-21.2,25.1*
CNC(C)C(=O)NC(C(=O)N1CCCC1C(=O)Nc1ccc2ncccc2c1)C(C)C (configuration not stated),/,-7.7,-6.4,/,8.5,-0.1
O=C(NCc1ccc(F)cc1)c1cccc2c1C(=O)c1ccc(Cl)cc1S2(=O)=O,/,-14.9,/,/,/,/
COc1ccc(NC(=O)N2CCCCN3[C@H](CO)[C@H](c4ccc(C#Cc5ccccc5)cc4)[C@H]3C2)cc1,/,95.0*,3.8,-4.6[16.7 µM],/,/
Cc1cc2c(N)cccc2nn1,-8.8,/,-7.0,1.1,5.7,41.2*
CCC1(c2ccc(F)cc2)NC(=O)N(CC(=O)Nc2cccc(S(=O)(=O)N3CCCCC3)c2)C1=O (configuration not stated),/,-2.3,4.0,/,2.3,31.0*
Cc1ccc(/C=C2/SC(=O)NC2=S)o1,-4.7,/,-26.0,-3.2,0.6,52.6*
COCC(=O)N1C[C@H](C)[C@H](OC)CN(C)C(=O)c2cc(NC(=O)NC(C)C)ccc2OC[C@@H]1C,/,-0.7,-1.6,2.7[16.7 µM],/,/
COc1ccc(C2NC(=O)c3ccccc3O2)cc1OC (configuration not stated),2.8,/,-8.8,-3.6,1.8,4.1
O=C(C[n+]1ccc(Cc2ccccc2)cc1)Nc1ccc([N+](=O)[O-])cc1Cl,17.0,-1.0,/,/,1.8,-6.3
CC1C(=O)Nc2ccc(S(=O)(=O)NCCc3ccc(Cl)cc3)cc2NC1=O (configuration not stated),-9.8,-15.5,15.2,/,-1.3,24.1*
O=C(NCC1CC1)[C@H]1[C@H](CO)[C@H]2Cn3c(ccc(-c4cccc(F)c4)c3=O)[C@H]2N1CC1CC1,/,-1.9,-2.2,-8.4[16.7 µM],/,/
CO/N=C/NC(=O)c1c(OC)ccnc1Oc1ccc(F)cc1,71.1*,5.0,0.4,2.1,2.9,10.4
Cc1ccccc1S(=O)(=O)N1[C@@H]2CNC[C@H]1C2c1ccc(/C=C/c2ccccc2)cc1 (some centres not stated),/,51.2*!,/,/,/,/
C/C=C/c1ccc(C2[C@@H]3CN(C(=O)c4ccc5c(c4)OCO5)C[C@H]2N3)cc1 (some centres not stated),/,-2.4,/,/,/,/
CCOc1ccc(NCc2cccn2-c2nnc(N3CCC(C(=O)NCCCN4C(C)CCCC4C)CC3)s2)cc1 (configuration not stated),41.3*,64.4*,15.6,2.6,0.9,7.1
Nc1ncc(Br)cc1S(=O)(=O)NCCc1ccccc1,-7.7,-6.3,-1.3,105.5*,-2.4,-0.3
CCOc1ccccc1NC(=O)Cn1cnc2c(cnn2-c2ccc(C)c(C)c2)c1=O,2.4,/,-5.5,-0.7,0.8,37.6*
CC(=O)N1c2ccc(S(=O)(=O)N3CCC(C(=O)Nc4cccc(C)c4)CC3)cc2CC1C (configuration not stated),-50.9,-13.2,0.0,-1.6,-2.5,31.3*
CN(C)CCCN(C(=O)CCc1ccccc1)c1nc2c(F)cccc2s1,34.9,/,1.2,-3.8,1.4,3.1
CC(=O)Nc1ccc(NC(=O)CSc2ncc(C(=O)Nc3ccccc3)c(=O)n2C)cc1,/,4.9,-2.4,3.5,13.7,-10.7
Nc1c(C(=O)NCc2cccnc2)sc(=S)n1-c1ccccc1,-2.3,/,-2.3,3.7,0.6,2.5
CN(C(=O)COC(=O)C1CCN(S(=O)(=O)c2c(Cl)cccc2Cl)CC1)C1CCS(=O)(=O)C1 (configuration not stated),/,-2.1,-3.6,-0.5,1.0,7.2
CN1C(=O)c2cc(NC(=O)Cc3cccs3)ccc2OC[C@@H]2O[C@H](CC(=O)NCc3ccc(-c4ccccc4)cc3)CC[C@@H]21,/,-5.5,0.3,188.3*[16.7 µM],/,/
SMILES,DNA FID counter,RAD52 anneal inh,RAD54 inh,miR-122 sensor,Glyco luc inh,CendR NRP1 mod
O=C(c1cccs1)N1CC=C(c2ccccc2)CC1,/,-13.2,5.5,0.4,-2.3,17.4*
C[C@H]1CCCCO[C@H](CN(C)C(=O)CCC(F)(F)F)[C@@H](C)CN([C@@H](C)CO)C(=O)c2cc(NS(=O)(=O)c3ccc(F)cc3)ccc2O1,/,4.5,-4.4,-0.2[16.7 µM],/,/
CN(C)Cc1cc(C(F)(F)F)ccc1C(O)(c1ccccc1)c1ccccc1,/,13.2,15.5,/,-2.8,21.1*
CC(=O)Nc1ccc(Nc2nc(C)c([N+](=O)[O-])c(N(C)c3ccccc3)n2)cc1,-19.3,-4.3,/,/,-1.5,3.5
CSc1cccc(NS(=O)(=O)c2cc(Br)cnc2N)c1,9.8,-12.9,-11.6,106.0*,0.7,-8.9
C[C@@H]1CCCCO[C@H](CN(C)Cc2ccc3c(c2)OCO3)[C@@H](C)CN([C@@H](C)CO)C(=O)c2cc(NS(=O)(=O)c3ccc(Cl)cc3)ccc2O1,/,61.5*,-1.3,-0.9[16.7 µM],/,/
O=C(C1CCC1)N1CC2(C1)[C@@H](c1ccccc1)[C@@H](CO)N2Cc1cncnc1,/,-0.1,/,/,/,/
Cc1nnc(NC(=O)CSc2cn(CCNC(=O)c3ccccc3)c3ccccc23)s1,-16.9,-7.4,-12.9,-2.1,-2.4,-1.3
O=C(CSc1nc2cc(Cl)ccc2s1)N1CCN(C(=O)c2ccco2)CC1,-27.0,/,/,0.1,0.0,-6.3
C/C(=N\NC(=O)c1c([N+](=O)[O-])c(C)nn1C)c1ccc(NC(=O)C2CCCC2)cc1,-22.5,3.2,15.3,72.0,33.1*,3.8
O=c1[nH]c(=O)n(C2CC(O)C(CO)O2)cc1Br (configuration not stated),/,-6.8,/,35.0,35.8*,6.7
COc1ccc(C(O)c2nc(-c3cc(F)cc(F)c3)cs2)cc1 (configuration not stated),/,-29.2,4.6,5.0,0.4,40.5*
Cc1ccc(NC(=O)Cc2cn(C)c3ccccc23)cc1F,-8.6,-7.1,-19.1,321.4*,-0.8,3.4
CN1CCCc2cc3c(C(F)(F)F)cc(=O)oc3nc21,-1.9,/,-7.5,-6.8,-2.1,38.4*
CC(=O)C1C(=O)C=C(c2cccs2)CC1c1ccccc1 (configuration not stated),-6.7,-16.6,4.9,-0.1,-1.5,-5.8
Cc1cc(=O)oc2cc(OC(C)C(=O)NC3CCN(Cc4ccccc4)CC3)ccc12 (configuration not stated),15.1,-13.6,7.9,/,0.5,-1.5
CCCCCc1c(-c2cccc(Cl)c2)ncn1CCc1ccccc1OC,/,11.6,/,/,/,23.3*
CCOc1ccc(S(=O)(=O)NNC(=O)c2cc3ccccc3o2)cc1,-8.5,/,-1.6,-3.3,2.1,43.0*
